# PMC11062922 (Nature Chemical Biology, 2023)
# Read-outs that look alike come from different tables or passages of the source.
# Tests used:
# Design in all cases: species or system human, MV4-11 + K-562 + COLO205 + SK-N-BE2 + OVCAR-8
# [1] = test system: DCTPP1; details: read-out: apparent Kd, n = 1
# [2] = test system: CDK6; details: read-out: apparent Kd; compound concentrations: 100 nM and 1000 nM (sheet 'Samples'), CATDS: 3.7997833467257401E-2; n = 1
# [3] = test system: CSNK1G1; details: read-out: apparent Kd, n = 1
# [4] = test system: ILK; details: read-out: apparent Kd; compound concentrations: 100 nM and 1000 nM (sheet 'Samples'), CATDS: 4.6551408852927599E-2; n = 1
# [5] = test system: STRADA; details: read-out: apparent Kd, compound concentrations: 100 nM and 1000 nM (sheet 'Samples'), n = 1
# [6] = test system: TAOK2; details: read-out: apparent Kd, n = 1
# [7] = test system: BMP2K; details: read-out: apparent Kd, n = 1
# [8] = test system: MARK4; details: read-out: apparent Kd, compound concentrations: 100 nM and 1000 nM (sheet 'Samples'), n = 1
# [9] = test system: PRKAA1; details: read-out: apparent Kd, n = 1
# [10] = test system: PRKAG2; details: read-out: apparent Kd, compound concentrations: 100 nM and 1000 nM (sheet 'Samples'), n = 1
# [11] = test system: COX5A; details: read-out: apparent Kd, n = 1
# [12] = test system: STK26; details: read-out: apparent Kd, n = 1
# [13] = test system: STK4; details: read-out: apparent Kd; compound concentrations:100 nM and 1000 nM (sheet 'Samples'); n = 1
# [14] = test system: PIK3C2A; details: read-out: apparent Kd, compound concentrations: 100 nM and 1000 nM (sheet 'Samples'), n = 1
# [15] = test system: BRAF; details: read-out: apparent Kd, compound concentrations: 100 nM and 1000 nM (sheet 'Samples'), n = 1
# [16] = test system: MAP3K11; details: read-out: apparent Kd, compound concentrations: 100 nM and 1000 nM (sheet 'Samples'), n = 1
# [17] = test system: PRKAA2; details: read-out: apparent Kd, n = 1
# [18] = test system: NNT; details: read-out: apparent Kd; compound concentrations:100 nM and 1000 nM (sheet 'Samples'); n = 1
# [19] = test system: SLK; details: read-out: apparent Kd; compound concentrations:100 nM and 1000 nM (sheet 'Samples'); n = 1
# [20] = test system: CSNK1E; details: read-out: apparent Kd; compound concentrations:100 nM and 1000 nM (sheet 'Samples'); n = 1
# [21] = compound concentrations:100 nM and 1000 nM (sheet 'Samples')
structure (smiles),measurement,setting,value
COc1ccccc1CNC1=NC(=O)/C(=C/c2ccc3ncccc3c2)S1 [RO4503315-000],potency estimated from few doses,"[1]; compound concentrations: 100 nM and 1000 nM (sheet 'Samples'), CATDS: 6.8298728287036994E-2",1.39 µM
COc1ccc(Nc2nccc(N3CCC(NC(=O)Nc4ccc5c(c4)OCO5)C3)n2)cc1 (stereo not shown) [GSK1379745A],potency estimated from few doses,[2],1.68 µM
same,potency estimated from few doses,"[3]; compound concentrations: 100 nM and 1000 nM (sheet 'Samples'), CATDS: 3.8833809861808503E-2",1.6 µM
same,potency estimated from few doses,[4],1.11 µM
same,potency estimated from few doses,[5]; CATDS: 3.4015058114393301E-2,2.21 µM
CCN(CC)CCOc1ccc(Nc2ncc3cc(-c4c(Cl)cccc4Cl)c(=O)n(C)c3n2)cc1 [SB-601273],potency estimated from few doses,[6]; [21],1.15 µM
CN1C(=O)c2ccccc2N(C)c2nc(Nc3cnn(C4CCNCC4)c3)ncc21 [XMD-17-51],potency estimated from few doses,"[7]; compound concentrations: 100 nM and 1000 nM (sheet 'Samples'), CATDS: 1.6944830002157098E-2",0.771 µM
same,potency estimated from few doses,[8]; CATDS: 2.0662278149912901E-2,0.412 µM
same,potency estimated from few doses,"[9]; compound concentrations: 100 nM and 1000 nM (sheet 'Samples'), CATDS: 1.61806798261299E-2",0.911 µM
same,potency estimated from few doses,[10]; CATDS: 1.7077716006994301E-2,0.75 µM
same,potency estimated from few doses,"[6]; compound concentrations: 100 nM and 1000 nM (sheet 'Samples'), CATDS: 5.5086775745804402E-2",0.0424 µM
Nc1nc(-c2ccc3c(N)n[nH]c3c2)cc(N2CCCCC2)n1 [GSK2228768A],potency estimated from few doses,[11]; [21],1.06 µM
same,potency estimated from few doses,[1]; [21],1.72 µM
same,potency estimated from few doses,[12]; [21],1.33 µM
CS(=O)(=O)Cc1ccc(Nc2nccc(-c3c(-c4cccc(NC(=O)C5CCCCC5)c4)nn4ncccc34)n2)cc1 [GSK350559A],potency estimated from few doses,[13],1.77 µM
CS(=O)(=O)CCNCc1ccc(-c2ccc3ncnc(Nc4ccc(OCc5cccc(F)c5)c(C(F)(F)F)c4)c3c2)o1 [GW576484X],potency estimated from few doses,"[3]; compound concentrations: 100 nM and 1000 nM (sheet 'Samples'), CATDS: 5.4638885824274799E-2",1.62 µM
same,potency estimated from few doses,[8]; CATDS: 5.9224998960535298E-2,1.37 µM
same,potency estimated from few doses,[14]; CATDS: 5.2836581053762099E-2,1.74 µM
same,potency estimated from few doses,[5]; CATDS: 5.2854601863181902E-2,1.74 µM
Cl.Cl.Cl.c1ccc(Oc2ccc(Nc3ccnc4cc(-c5ccc(CN6CCNCC6)o5)ccc34)cc2)nc1.c1ccc(Oc2ccc(Nc3ccnc4cc(-c5ccc(CN6CCNCC6)o5)ccc34)cc2)nc1 [GW567142A],potency estimated from few doses,[14]; CATDS: 1.69384830257906E-2,2.08 µM
CC(C)c1nc(-c2cccc(NS(=O)(=O)c3ccccc3)c2)c(-c2ccnc(Nc3ccc4c(c3)CN(C)CC4)n2)s1 [GSK1649598A],potency estimated from few doses,[15]; CATDS: 1.66184718911398E-2,0.621 µM
same,potency estimated from few doses,"[6]; compound concentrations: 100 nM and 1000 nM (sheet 'Samples'), CATDS: 1.5717541572097499E-2",0.739 µM
O=C1N=C(NCCc2cccc(Cl)c2)S/C1=C\c1ccc2ncccc2c1 [RO4509201-000],potency estimated from few doses,"[1]; compound concentrations: 100 nM and 1000 nM (sheet 'Samples'), CATDS: 5.6638769409894603E-2",1.59 µM
COc1cccc(-n2ncc3c(N/N=C/c4ccc(C(=O)NCCN(C)C)cc4)ncnc32)c1.Cl [GW784307A],potency estimated from few doses,"[7]; compound concentrations: 100 nM and 1000 nM (sheet 'Samples'), CATDS: 2.5475842805915101E-2",2.05 µM
same,potency estimated from few doses,"[11]; compound concentrations: 100 nM and 1000 nM (sheet 'Samples'), CATDS: 2.84173796904106E-2",1.28 µM
O=C1N=C(NCc2cccs2)SC1Cc1ccc2ncccc2c1 (stereo not shown) [RO4629078-000],potency estimated from few doses,"[7]; compound concentrations: 100 nM and 1000 nM (sheet 'Samples'), CATDS: 1.0249270291889601E-2",0.63 µM
same,potency estimated from few doses,[16]; CATDS: 8.9937609356747009E-3,0.89 µM
same,potency estimated from few doses,[8]; CATDS: 9.8317273929225003E-3,0.699 µM
same,potency estimated from few doses,"[9]; compound concentrations: 100 nM and 1000 nM (sheet 'Samples'), CATDS: 1.35837809267181E-2",0.343 µM
same,potency estimated from few doses,"[17]; compound concentrations: 100 nM and 1000 nM (sheet 'Samples'), CATDS: 1.00285824398185E-2",0.665 µM
same,potency estimated from few doses,[10]; CATDS: 1.6046460203227E-2,0.253 µM
O=S(=O)(c1ccc(-c2ccnc3[nH]ccc23)cc1)N1CCCC1 [GSK846226A],potency estimated from few doses,[11]; [21],0.848 µM
same,potency estimated from few doses,[1]; [21],2.15 µM
same,potency estimated from few doses,[18],2.15 µM
Cn1cc(-c2cnc(N)c3c(-c4ccc5c(c4)CCN5C(=O)Cc4ccccc4)csc23)cn1 [GSK2593074A],potency estimated from few doses,[13],1.13 µM
CC(=O)c1c(-c2ccncc2)[nH]c(-c2ccncc2)c1C [GW493036X],potency estimated from few doses,[3]; [21],0.717 µM
Cl.Cn1c(=O)c(Cc2ccc(F)cc2F)cc2cnc(NC3CCOCC3)nc21 [RO3308757-001],potency estimated from few doses,[9]; [21],0.706 µM
same,potency estimated from few doses,[17]; [21],1.19 µM
O=S(=O)(CCOCc1ccc(-c2ccc3ncnc(Nc4ccc(OCc5cccc(F)c5)c(Cl)c4)c3c2)o1)c1ccccc1 [GW615311X],potency estimated from few doses,[14]; CATDS: 2.34385173398927E-2,2.05 µM
same,potency estimated from few doses,"[12]; compound concentrations: 100 nM and 1000 nM (sheet 'Samples'), CATDS: 2.23099896492461E-2",2.34 µM
CC(C)c1nc(-c2cccc(NS(=O)(=O)c3c(F)cccc3F)c2)c(-c2ccnc(Nc3ccc(N4CCOCC4)nc3)n2)s1.Cl [GSK1723980B],potency estimated from few doses,[15]; CATDS: 2.6842704761094599E-2,0.243 µM
same,potency estimated from few doses,[16]; CATDS: 1.8312802074437001E-2,0.662 µM
CC(=O)N1CCN(c2ccc(Nc3nccc(-c4sc(C(C)C)nc4-c4cccc(NS(=O)(=O)c5ccccc5)c4)n3)cn2)CC1 [GSK1645872A],potency estimated from few doses,[15]; CATDS: 3.03150696001999E-2,0.721 µM
COc1cc2ncn(-c3cc(OCc4cccs4)c(C(N)=O)s3)c2cc1OC [GSK312948A],potency estimated from few doses,[7]; [21],1.43 µM
same,potency estimated from few doses,[19],0.262 µM
CNc1nccc(-c2c(-c3ccc(F)cc3)ncn2C2CCN(C)CC2)n1 [SB-222903],potency estimated from few doses,[20],0.0416 µM
